Assay results published in PMC7862700, “An all-to-all approach to the identification of sequence-specific readers for epigenetic DNA modifications on cytosine”.

Experiments:
Assay in all cases: DAPPL (digital affinity profiling via proximity ligation, sequencing); 10 mM Tris-HCl pH 7.5, 50 mM NaCl, 1 mM DTT, 4% glycerol, room temperature, 30 min; GST-TFs on glutathione beads, 16-mer random dsDNA library, 0.1% formaldehyde crosslink after washing; high values mean tight binding
Conditions in all cases: protein: recombinant; tags: N-terminal GST; dsDNA, one strand shown
[1] = target: T1, FLI1 (Homo sapiens, UniProt Q01543 1-452)
T1 sequence: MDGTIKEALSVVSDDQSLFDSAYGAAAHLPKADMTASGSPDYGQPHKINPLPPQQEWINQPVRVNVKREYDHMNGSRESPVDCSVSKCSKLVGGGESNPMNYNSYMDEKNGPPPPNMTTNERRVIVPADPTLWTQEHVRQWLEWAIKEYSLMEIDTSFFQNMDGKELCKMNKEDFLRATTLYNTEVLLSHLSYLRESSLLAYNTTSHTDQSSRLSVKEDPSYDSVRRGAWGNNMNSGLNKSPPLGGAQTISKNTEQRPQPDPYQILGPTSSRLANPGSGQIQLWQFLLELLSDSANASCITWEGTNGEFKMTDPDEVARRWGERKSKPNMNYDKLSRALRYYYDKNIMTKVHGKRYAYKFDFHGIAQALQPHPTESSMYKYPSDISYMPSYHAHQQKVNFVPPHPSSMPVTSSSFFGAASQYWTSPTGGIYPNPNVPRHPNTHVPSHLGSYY
Method in brief: (§1)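 Human transcription factors fused to GST were expressed in yeast, captured on glutathione beads, given DNA barcodes and pooled with a GST-only negative control. Pools were incubated with 200 nmole of a 16-mer random double-stranded DNA library in Tris/NaCl/DTT/glycerol buffer at room temperature for 30 min. They were then washed, crosslinked with 0.1% formaldehyde, proximity-ligated (BsaI/T4 ligase, 1 h, 37 °C), PCR-amplified and sequenced on an Illumina NextSeq500. Binding signal is each 6-mer's read frequency for a factor divided by its frequency for the GST control.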

[2] = target: T2, ELK1 (Homo sapiens, UniProt P19419 1-428)
T2 sequence: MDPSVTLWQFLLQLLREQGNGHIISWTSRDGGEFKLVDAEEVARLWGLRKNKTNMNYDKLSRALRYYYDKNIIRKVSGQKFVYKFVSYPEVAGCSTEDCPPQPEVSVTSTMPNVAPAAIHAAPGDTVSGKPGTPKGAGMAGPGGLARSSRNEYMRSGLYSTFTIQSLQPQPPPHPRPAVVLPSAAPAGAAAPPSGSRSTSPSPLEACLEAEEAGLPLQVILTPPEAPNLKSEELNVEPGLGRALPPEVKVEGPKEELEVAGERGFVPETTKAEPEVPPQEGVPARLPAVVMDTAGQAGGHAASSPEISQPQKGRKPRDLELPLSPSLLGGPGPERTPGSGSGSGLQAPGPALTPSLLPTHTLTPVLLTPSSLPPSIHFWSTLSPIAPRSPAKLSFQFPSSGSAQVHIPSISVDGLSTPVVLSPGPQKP
Method in brief: as §1

[3] = target: T3, GABPA (Homo sapiens, UniProt Q06546 1-454)
T3 sequence: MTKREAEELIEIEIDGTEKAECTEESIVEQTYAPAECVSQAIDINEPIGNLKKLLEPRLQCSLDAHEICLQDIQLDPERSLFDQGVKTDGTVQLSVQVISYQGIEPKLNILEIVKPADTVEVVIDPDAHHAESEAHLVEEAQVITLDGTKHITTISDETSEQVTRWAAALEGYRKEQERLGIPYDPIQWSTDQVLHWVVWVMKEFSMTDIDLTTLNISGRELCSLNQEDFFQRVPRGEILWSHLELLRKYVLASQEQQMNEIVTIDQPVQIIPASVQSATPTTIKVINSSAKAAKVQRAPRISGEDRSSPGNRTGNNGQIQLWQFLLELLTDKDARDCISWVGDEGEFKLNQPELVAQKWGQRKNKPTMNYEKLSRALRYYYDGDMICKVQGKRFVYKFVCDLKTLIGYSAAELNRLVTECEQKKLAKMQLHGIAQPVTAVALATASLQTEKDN
Method in brief: as §1

[4] = target: T4, ERG (Homo sapiens, UniProt P11308 1-479)
T4 sequence: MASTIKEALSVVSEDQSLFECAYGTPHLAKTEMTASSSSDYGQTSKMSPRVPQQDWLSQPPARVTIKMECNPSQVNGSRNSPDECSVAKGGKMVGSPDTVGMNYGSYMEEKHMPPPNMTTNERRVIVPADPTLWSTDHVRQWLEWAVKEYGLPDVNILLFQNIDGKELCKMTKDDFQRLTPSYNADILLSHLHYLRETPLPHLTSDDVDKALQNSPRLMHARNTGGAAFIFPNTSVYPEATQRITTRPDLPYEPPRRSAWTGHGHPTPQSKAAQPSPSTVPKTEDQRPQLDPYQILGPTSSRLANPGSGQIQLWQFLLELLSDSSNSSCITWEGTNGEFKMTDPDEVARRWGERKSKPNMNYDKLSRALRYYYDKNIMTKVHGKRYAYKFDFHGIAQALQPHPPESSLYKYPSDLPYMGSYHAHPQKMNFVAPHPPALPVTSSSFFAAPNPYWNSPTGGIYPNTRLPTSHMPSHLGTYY
Method in brief: as §1

[5] = target: ELF1 (Homo sapiens, UniProt P32519 1-619)
Chain of ELF1 (P32519 whole entry): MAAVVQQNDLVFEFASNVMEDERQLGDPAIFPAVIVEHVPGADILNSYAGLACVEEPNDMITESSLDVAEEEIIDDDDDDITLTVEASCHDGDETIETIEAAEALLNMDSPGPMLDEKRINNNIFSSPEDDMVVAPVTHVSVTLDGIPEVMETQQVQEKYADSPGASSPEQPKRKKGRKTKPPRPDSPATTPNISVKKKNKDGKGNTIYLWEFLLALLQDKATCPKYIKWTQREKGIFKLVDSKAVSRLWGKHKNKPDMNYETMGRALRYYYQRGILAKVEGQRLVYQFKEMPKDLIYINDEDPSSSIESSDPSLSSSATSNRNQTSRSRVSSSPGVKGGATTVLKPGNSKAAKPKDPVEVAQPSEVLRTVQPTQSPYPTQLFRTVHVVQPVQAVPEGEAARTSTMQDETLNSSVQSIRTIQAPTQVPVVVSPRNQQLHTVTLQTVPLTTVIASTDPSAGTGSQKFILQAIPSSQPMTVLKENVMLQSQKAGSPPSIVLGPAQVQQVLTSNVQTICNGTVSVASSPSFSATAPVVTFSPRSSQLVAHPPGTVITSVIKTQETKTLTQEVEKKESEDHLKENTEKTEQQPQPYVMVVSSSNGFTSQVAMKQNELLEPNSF
Method in brief: as §1

[6] = target: T5, EHF (Homo sapiens, UniProt Q9NZC4 1-300)
T5 sequence: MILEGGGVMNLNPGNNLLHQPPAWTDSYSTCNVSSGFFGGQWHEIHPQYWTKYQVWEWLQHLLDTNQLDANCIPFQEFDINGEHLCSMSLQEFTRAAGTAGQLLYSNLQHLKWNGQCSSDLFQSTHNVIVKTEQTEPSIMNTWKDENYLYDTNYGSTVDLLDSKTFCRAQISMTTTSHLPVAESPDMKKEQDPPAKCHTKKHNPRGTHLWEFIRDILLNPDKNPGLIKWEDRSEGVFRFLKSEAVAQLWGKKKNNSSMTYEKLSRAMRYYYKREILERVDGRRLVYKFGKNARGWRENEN
Method in brief: as §1

[7] = target: SPI1 (Homo sapiens, UniProt P17947 1-270)
Method in brief: as §1

[8] = target: SPIB (Homo sapiens, UniProt Q01892 1-262)
Chain of SPIB (Q01892 whole entry): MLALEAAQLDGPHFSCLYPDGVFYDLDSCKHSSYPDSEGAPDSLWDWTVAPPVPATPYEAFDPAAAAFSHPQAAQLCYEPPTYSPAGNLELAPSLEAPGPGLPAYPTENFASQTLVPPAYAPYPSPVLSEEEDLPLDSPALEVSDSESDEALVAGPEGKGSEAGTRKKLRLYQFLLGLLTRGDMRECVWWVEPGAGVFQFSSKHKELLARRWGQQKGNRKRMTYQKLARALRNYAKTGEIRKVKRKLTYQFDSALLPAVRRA
Method in brief: as §1

[9] = target: T6, ELK3 (Homo sapiens, UniProt P41970 1-407)
T6 sequence: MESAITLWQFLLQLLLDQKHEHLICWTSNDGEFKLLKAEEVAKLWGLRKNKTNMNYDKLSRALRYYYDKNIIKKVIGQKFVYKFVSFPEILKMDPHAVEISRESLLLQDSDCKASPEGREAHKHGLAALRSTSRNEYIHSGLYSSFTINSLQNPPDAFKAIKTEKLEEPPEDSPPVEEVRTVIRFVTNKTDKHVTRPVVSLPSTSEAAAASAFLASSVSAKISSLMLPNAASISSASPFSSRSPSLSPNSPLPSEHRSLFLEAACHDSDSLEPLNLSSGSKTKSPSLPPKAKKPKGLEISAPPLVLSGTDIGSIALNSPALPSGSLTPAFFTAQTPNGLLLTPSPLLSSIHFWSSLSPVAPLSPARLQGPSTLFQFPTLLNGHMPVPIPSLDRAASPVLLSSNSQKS
Method in brief: as §1

[10] = target: T7, FEV (Homo sapiens, UniProt Q99581 1-238)
T7 sequence: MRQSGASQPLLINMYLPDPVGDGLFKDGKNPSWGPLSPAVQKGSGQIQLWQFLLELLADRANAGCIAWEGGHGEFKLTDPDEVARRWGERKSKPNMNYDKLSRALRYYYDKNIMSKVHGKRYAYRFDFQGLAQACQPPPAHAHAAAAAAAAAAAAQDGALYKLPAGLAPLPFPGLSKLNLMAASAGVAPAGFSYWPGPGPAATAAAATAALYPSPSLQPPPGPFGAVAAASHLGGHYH
Method in brief: as §1

[11] = target: ETV5 (Homo sapiens, UniProt P41161 1-510)
Chain of ETV5 (P41161 whole entry): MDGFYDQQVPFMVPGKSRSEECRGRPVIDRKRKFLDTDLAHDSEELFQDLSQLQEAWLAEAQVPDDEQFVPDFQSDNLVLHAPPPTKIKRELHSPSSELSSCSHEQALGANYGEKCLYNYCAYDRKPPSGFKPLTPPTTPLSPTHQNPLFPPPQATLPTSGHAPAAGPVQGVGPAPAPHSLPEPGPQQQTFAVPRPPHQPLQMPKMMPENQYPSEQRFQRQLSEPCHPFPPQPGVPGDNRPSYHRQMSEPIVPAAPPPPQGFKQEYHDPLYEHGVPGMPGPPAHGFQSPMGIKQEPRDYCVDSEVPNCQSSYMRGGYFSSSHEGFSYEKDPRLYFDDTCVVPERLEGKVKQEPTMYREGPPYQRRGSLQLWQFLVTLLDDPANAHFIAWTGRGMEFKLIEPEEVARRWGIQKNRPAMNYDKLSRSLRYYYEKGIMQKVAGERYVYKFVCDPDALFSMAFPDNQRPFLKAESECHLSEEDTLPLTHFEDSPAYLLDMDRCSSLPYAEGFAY
Method in brief: as §1

[12] = target: T8, SPIC (Homo sapiens, UniProt Q8N5J4 1-248)
T8 sequence: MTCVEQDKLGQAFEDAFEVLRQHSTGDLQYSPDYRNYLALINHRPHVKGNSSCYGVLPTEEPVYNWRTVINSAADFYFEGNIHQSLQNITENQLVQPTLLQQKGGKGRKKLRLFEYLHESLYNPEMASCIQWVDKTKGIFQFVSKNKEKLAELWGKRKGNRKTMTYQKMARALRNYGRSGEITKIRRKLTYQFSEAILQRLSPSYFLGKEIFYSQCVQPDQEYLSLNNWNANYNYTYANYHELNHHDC
Method in brief: as §1

[13] = target: ELF4 (Homo sapiens, UniProt Q99607 1-663)
Chain of ELF4 (Q99607 whole entry): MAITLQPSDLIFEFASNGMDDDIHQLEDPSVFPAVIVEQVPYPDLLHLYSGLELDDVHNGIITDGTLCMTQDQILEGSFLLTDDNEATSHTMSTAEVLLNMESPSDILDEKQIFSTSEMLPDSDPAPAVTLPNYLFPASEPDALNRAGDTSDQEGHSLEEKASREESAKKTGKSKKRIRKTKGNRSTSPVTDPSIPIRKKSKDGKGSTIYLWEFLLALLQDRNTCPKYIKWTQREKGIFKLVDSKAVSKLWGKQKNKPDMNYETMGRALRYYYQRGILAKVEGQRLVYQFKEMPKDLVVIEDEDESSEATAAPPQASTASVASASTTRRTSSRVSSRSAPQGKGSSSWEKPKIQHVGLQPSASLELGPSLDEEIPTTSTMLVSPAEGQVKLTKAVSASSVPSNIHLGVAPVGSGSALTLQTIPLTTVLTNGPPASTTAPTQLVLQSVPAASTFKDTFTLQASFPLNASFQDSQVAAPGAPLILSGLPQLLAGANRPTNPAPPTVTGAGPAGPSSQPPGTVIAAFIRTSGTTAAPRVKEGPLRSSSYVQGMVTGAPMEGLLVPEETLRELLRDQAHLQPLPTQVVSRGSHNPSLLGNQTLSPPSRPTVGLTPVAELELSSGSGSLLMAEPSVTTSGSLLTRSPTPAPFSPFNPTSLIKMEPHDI
Method in brief: as §1

[14] = target: T9, ELK4 (Homo sapiens, UniProt P28324-2 1-405)
T9 sequence: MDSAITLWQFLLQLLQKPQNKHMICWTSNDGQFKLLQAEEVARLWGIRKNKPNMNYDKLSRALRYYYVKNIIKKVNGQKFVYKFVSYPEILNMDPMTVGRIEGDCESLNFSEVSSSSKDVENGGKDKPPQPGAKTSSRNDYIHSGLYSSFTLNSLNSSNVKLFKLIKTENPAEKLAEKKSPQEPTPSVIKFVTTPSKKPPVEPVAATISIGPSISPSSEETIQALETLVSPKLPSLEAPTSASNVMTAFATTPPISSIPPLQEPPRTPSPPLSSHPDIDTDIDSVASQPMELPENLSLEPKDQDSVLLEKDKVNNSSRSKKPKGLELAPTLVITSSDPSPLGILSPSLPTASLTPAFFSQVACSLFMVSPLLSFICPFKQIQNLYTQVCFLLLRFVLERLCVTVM
Method in brief: as §1

[15] = target: T10, ETV2 (Homo sapiens, UniProt O00321 1-342)
T10 sequence: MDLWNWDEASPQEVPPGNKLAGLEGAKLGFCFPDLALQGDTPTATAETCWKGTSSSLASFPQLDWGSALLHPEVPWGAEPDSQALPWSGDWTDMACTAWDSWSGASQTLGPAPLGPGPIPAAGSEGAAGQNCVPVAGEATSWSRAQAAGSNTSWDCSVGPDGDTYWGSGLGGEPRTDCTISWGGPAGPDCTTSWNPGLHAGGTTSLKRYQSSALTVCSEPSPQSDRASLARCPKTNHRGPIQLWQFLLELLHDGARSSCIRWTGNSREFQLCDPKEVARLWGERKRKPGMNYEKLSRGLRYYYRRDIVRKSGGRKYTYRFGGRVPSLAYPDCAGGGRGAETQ
Method in brief: as §1

[16] = target: T11, ELF3 (Homo sapiens, UniProt P78545 1-371)
T11 sequence: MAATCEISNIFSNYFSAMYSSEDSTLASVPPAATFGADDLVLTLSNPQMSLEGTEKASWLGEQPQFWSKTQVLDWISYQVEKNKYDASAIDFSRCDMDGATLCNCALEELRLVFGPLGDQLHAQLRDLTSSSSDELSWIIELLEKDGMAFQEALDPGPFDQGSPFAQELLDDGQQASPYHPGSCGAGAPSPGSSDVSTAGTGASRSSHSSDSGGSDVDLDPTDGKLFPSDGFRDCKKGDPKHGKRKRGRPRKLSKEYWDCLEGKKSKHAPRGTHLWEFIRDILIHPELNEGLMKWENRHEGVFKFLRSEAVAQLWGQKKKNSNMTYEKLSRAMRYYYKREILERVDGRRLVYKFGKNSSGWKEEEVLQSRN
Method in brief: as §1

[17] = target: ETV1 (Homo sapiens, UniProt P50549 1-477)
Chain of ETV1 (P50549 whole entry): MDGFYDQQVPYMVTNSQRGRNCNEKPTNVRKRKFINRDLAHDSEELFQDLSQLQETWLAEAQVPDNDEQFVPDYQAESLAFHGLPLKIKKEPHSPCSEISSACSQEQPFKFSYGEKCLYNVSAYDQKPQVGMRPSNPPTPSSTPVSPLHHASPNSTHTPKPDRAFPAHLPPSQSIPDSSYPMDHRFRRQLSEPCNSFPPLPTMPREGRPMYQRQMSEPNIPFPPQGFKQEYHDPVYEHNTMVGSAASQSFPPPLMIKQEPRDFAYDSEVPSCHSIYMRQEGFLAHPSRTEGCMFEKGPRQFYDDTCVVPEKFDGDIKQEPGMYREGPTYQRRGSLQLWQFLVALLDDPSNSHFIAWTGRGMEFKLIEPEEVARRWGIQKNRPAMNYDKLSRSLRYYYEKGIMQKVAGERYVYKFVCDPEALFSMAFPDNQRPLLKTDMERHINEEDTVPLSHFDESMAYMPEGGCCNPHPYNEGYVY
Method in brief: as §1

Sequence | binding signal [1] | binding signal [2] | binding signal [3] | binding signal [4] | binding signal [5] | binding signal [6] | binding signal [7] | binding signal [8] | binding signal [9] | binding signal [10] | binding signal [11] | binding signal [12] | binding signal [13] | binding signal [14] | binding signal [15] | binding signal [16] | binding signal [17]
TGCATC | 1.35 fold enrichment (6-mer frequency, TF over GST control) | 1.42 fold enrichment (6-mer frequency, TF over GST control) | 1.38 fold enrichment (6-mer frequency, TF over GST control) | 1.43 fold enrichment (6-mer frequency, TF over GST control) | 1.31 fold enrichment (6-mer frequency, TF over GST control) | 1.33 fold enrichment (6-mer frequency, TF over GST control) | 1.42 fold enrichment (6-mer frequency, TF over GST control) | 1.35 fold enrichment (6-mer frequency, TF over GST control) | 1.44 fold enrichment (6-mer frequency, TF over GST control) | 1.33 fold enrichment (6-mer frequency, TF over GST control) | 1.39 fold enrichment (6-mer frequency, TF over GST control) | 1.46 fold enrichment (6-mer frequency, TF over GST control) | 1.31 fold enrichment (6-mer frequency, TF over GST control) | 1.22 fold enrichment (6-mer frequency, TF over GST control) | 1.33 fold enrichment (6-mer frequency, TF over GST control) | 1.3 fold enrichment (6-mer frequency, TF over GST control) | 1.4 fold enrichment (6-mer frequency, TF over GST control)
GCACGC | 1.03 fold enrichment (6-mer frequency, TF over GST control) | 1.09 fold enrichment (6-mer frequency, TF over GST control) | 1.14 fold enrichment (6-mer frequency, TF over GST control) | 1.03 fold enrichment (6-mer frequency, TF over GST control) | 1.15 fold enrichment (6-mer frequency, TF over GST control) | 1.15 fold enrichment (6-mer frequency, TF over GST control) | 1.12 fold enrichment (6-mer frequency, TF over GST control) | 1.19 fold enrichment (6-mer frequency, TF over GST control) | 1.09 fold enrichment (6-mer frequency, TF over GST control) | 1.08 fold enrichment (6-mer frequency, TF over GST control) | 1.04 fold enrichment (6-mer frequency, TF over GST control) | 1.06 fold enrichment (6-mer frequency, TF over GST control) | 1.11 fold enrichment (6-mer frequency, TF over GST control) | 1.05 fold enrichment (6-mer frequency, TF over GST control) | 1.18 fold enrichment (6-mer frequency, TF over GST control) | 1.13 fold enrichment (6-mer frequency, TF over GST control) | 1.16 fold enrichment (6-mer frequency, TF over GST control)
